Compounds with a hit are over-represented: about 1.9% of the library has one in this group of screens.
MOR-DOR inv ag: inverse agonists of MOR-DOR heterodimerization, primary screen, cell-based, luminescence. actives 0.21% (n = 340,000). AID 504357, 2011. inhibition, % at 9.3 µM. cell-based MOR-DOR heterodimer luminescence, inverse agonism; in the data active = inhibition above about 22%, passing the limit was not always enough;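 also: 0% = cells with DMSO and 100% = wells without cells with DMSO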
Target sequence (P35372 whole entry, looked up): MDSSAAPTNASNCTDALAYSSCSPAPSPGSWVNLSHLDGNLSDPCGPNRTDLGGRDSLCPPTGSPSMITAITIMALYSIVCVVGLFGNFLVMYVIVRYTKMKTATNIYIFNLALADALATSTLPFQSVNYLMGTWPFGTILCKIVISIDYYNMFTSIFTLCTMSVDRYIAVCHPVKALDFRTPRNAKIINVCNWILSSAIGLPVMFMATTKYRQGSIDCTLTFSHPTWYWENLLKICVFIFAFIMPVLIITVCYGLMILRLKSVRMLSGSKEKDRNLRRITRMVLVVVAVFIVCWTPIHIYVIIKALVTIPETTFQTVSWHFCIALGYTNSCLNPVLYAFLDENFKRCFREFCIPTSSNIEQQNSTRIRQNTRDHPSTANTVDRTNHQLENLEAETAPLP
Target sequence (P41143 whole entry, looked up): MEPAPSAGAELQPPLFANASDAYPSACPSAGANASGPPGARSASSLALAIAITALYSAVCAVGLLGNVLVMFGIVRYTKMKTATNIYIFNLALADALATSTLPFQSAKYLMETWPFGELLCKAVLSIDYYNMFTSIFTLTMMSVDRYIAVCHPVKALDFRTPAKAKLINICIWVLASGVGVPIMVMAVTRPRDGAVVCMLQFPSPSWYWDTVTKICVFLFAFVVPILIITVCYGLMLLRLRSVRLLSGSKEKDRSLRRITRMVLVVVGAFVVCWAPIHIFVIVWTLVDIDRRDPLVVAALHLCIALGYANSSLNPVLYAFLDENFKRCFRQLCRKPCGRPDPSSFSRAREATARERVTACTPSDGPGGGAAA
HTR5A ag ctr: HTR5A agonists in luminescence cell assay, primary screen, counter-screen for OPRM1-OPRD1 heterodimer agonist project, full-deck HTS; 5-hydroxytryptamine receptor 5A (Homo sapiens), P47898; cell-based; activation, % at 9.3 µM; actives 0.61% (n = 340,000); in the data active = activation mostly above about 9.5%, no sharp cut-off; inactive = mostly below about 7.6%;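 also: 0% = cells with vehicle only and 100% = reference agonist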
HTR5A inv ctr: HTR5A inverse agonists in luminescence cell assay, primary screen, counter-screen for OPRM1-OPRD1 heterodimer inverse agonist project, full-deck HTS; HTR5A cell line, inverse agonism; inhibition, % at 9.3 µM; actives 0.083% (n = 340,000); in the data active = inhibition mostly above about 23%, no sharp cut-off; inactive = mostly below about 18%;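 also: 0% = cells with DMSO and 100% = no-cell wells with DMSO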
MsrA inhibitor: bovine MsrA enzyme inhibitors, primary screen, biochemical, absorbance, HTS | inhibition, % at 15.5 µM | Methionine sulfoxide reductase A (Bos taurus) | actives 0.75% (n = 360,000) | purified bovine MsrA, absorbance read-out;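 also: 0% = vehicle wells with enzyme and 100% = reference inhibitor wells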
MOR-DOR ag: agonists of OPRM1-OPRD1 heterodimerization, primary screen, cell-based, luminescence | cells | activation, % at 9.3 µM | actives 0.3% (n = 340,000) | AID 504326, 2011; in the data active = activation above about 18%;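 also: 0% = vehicle-treated cells and 100% = reference agonist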
MsrA act: bovine MsrA enzyme activators, primary screen, biochemical, absorbance, HTS; Methionine sulfoxide reductase A (Bos taurus); purified bovine MsrA, absorbance read-out; activation, % at 10.6 µM; actives 0.3% (n = 360,000); AID 602163, 2012; in the data active = activation above about 7.5%;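 also: 0% = vehicle and 100% = reference activator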
MsrA inh confirm: bovine MsrA inhibitors, retest, confirmation, biochemical, absorbance, HTS; AID 651822, 2012; shares compounds with MsrA inhibitor; purified bovine MsrA, absorbance read-out; actives 41% (n = 2,300); inhibition, % at 15.5 µM;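 also: coupled to thioredoxin reductase with NADPH and selenocystamine and DMSO as substrate; 0% = vehicle only and 100% = full effect of reference inhibitor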
* hit, by the source's call; / = not tested or not shown. Rule as the data show it, unless noted: active = inhibition above about 4.5%; inactive = the rest.

SMILES	MOR-DOR inv ag	HTR5A ag ctr	HTR5A inv ctr	MsrA inhibitor	MOR-DOR ag	MsrA act	MsrA inh confirm
COc1ccc(/C=C(\C#N)C(=O)N2COCC2(C)C)cc1	18	6	-22	5.1*	-3	-2	3
O=C(O)CC1SC(N/N=C/c2ccc(Br)cc2)NC1=O (stereo not given)	15	6	-11	4.9*	-3	-6	2
Cc1cc(N/N=C/c2ccc(O)cc2O)nc(-n2nc(C)cc2C)n1	-22	-8	20	4.8*	4	-10	4
CC(C)(C)c1ccc(C(=O)/C=C2\NC(=O)CS2)cc1	-3	-7	18	5.1*	1	-12	4
Cc1cc(/C=C(\C#N)C(=O)O)c(C)n1CC1CCCO1 (stereo not given)	9	0	0	5.2*	-2	-1	6.2*
S=C1NC2(CCCCC2)Nc2ccccc21	9	-1	3	6.4*	-2	-6	7.2*
COC(=O)c1cc2c(c3c4cc(F)ccc4n(S(=O)(=O)c4ccc(C)cc4)c13)C(=O)N(c1ccc(OC)cc1)C2	/	/	/	0	/	/	/
COc1ccc(NC(=O)CSc2nc(C)c3c(c2C#N)CCCC3)cc1	13	3	-8	1	-2	1	/
COc1cccc(CNC(=O)[C@H]2CCCN2C(=O)[C@H]2CCCN2C(=O)c2ccc(F)cc2F)c1	/	/	/	0	/	/	/
Nc1ccc(-c2nc3ncccc3o2)c(Cl)c1	12	5	26	6.0*	-2	-10	5.2*
COc1cc(NC(=O)/C=C/c2ccccc2)c(C(=O)O)cc1OC	3	5	-15	4.7*	-1	-15	3
CCOc1ccc2nc(N3C(=O)CNC3=S)sc2c1	18	1	9	7.3*	-4	-5	4.6*
COC(=O)C1=C(C)N(Cc2ccc(Cl)cc2)C(=S)NC1c1ccccc1 (stereo not given)	/	/	/	1	/	/	/
CN(C)c1ccc(/C=N/N=C2/SC(CC(=O)O)C(=O)N2c2ccc(O)cc2)cc1 (stereo not given)	20	-3	5	5.4*	-4	-6	5.0*
COC(=O)C(C(=O)OC)c1ccccc1NS(=O)(=O)c1c(C)cc(C)cc1C	/	/	/	0	/	/	/
CCCC(C(=O)Nc1nccs1)c1ccccc1 (stereo not given)	1	1	-1	21*	0	-3	0
O=C(NN=Cc1ccc(F)cc1)c1ccccc1NS(=O)(=O)c1cccs1	0	2	-6	1	0	-5	/
CCOC(=O)CC1(C)c2nc(NC(C)=O)sc2Cc2sc(NC(C)=O)nc21	/	/	/	2	/	-4	/
CCC(C(=O)Nc1nccs1)c1ccccc1 (stereo not given)	21	5	-4	0	-3	-3	/
CCCN(CCC)Cc1cc(=O)oc2ccccc12	/	/	/	0	/	/	/
CN1C2CCC1CC(N(CCc1ccccc1)C(=O)c1ccc(Cl)cc1)C2 (stereo not given)	-11	2	-8	0	2	-2	/
CCCCCCCCN1C(=O)[C@@H](CC(=O)N2CCC(c3ccccc3)CC2)C[C@@]2(C(=O)OC)C1=C[C@H](C(C)(C)C)O[C@@H]2C	/	/	/	0	/	/	/
O=C(O)COc1ccccc1C=NNC(=O)c1ccc(NS(=O)(=O)c2cccs2)cc1	6	5	-13	5.9*	-1	-5	4
COc1ccc(S(=O)(=O)N2CCCc3nc(-c4ccccc4)ccc32)cc1	/	/	/	0	/	/	/
CS(=O)(=O)Nc1ccc(-c2cn3cccnc3n2)cc1	-4	-2	8	4.8*	1	-4	3
COc1cccc2cc(-c3nnc(SCC(=O)Nc4ccc(NC(C)=O)cc4)n3C)oc12	-3	2	6	-1	0	-2	/

High-throughput results (PubChem BioAssay)
